Data on 28 compounds can be found in PubChem BioAssay (EPA / NIEHS).

The source made the active and inactive calls. Rule for the calls: active = hit-call score of the fitted dose curve at least 0.9, where 1 is the maximum; inactive = score below 0.9.

Read-out in this assay: Tumor necrosis factor receptor superfamily member 6 (Homo sapiens) (UniProt P25445)
The assay is described as follows: LTEA_HepaRG_FAS: Life Technologies and Expression Analysis (LTEA) Assay for Fas cell surface death receptor (FAS) using HepaRG (AID 2283447). To be noted: mRNA level, 48 h; actives raise or lower the signal. The method, then:
LTEA_HepaRG is a cell based, multiplexed-readout assay that uses HepaRG, a human liver cell line, with measurements taken at 48 hours after chemical dosing on a 96-well plate.LTEA_HepaRG_FAS is one of 102 assay component(s) measured in the LTEA HepaRG cell culture assay. It is a marker of Cell proliferation, survival, death.Data from the assay component LTEA_HepaRG_FAS was analyzed into 1 endpoint. This assay endpoint, LTEA_HepaRG_FAS, was analyzed with bidirectional fitting relative to DMSO as the negative control and baseline of activity. Using a type of inducible reporter, measures of mRNA induction for gain or loss-of-signal activity can be used to understand regulation of transcription factor activity. To generalize the intended target to other relatable targets, this assay endpoint is annotated to the cytokine receptor intended target family, where the subfamily is TNF receptor.
A total of 1060 chemcials from the ToxCast library were tested in eight-point concentration-response experiments. Cell culture and cytotoxicity assays were conducted at Thermo Fisher Scientific's Custom Services facility (Madison, WI). A single lot of human HepaRG cells (Thermo Fisher Scientific, Frederick, MD) was used for the cell culture experiments. 96-well format collagen type I coated plates of human HepaRG cells were prepared using established methods. Briefly, cryopreserved HepaRG cells were thawed, plated at a density of approximately 100,000 cells/well in HepaRG Thaw, Plate, and General Purpose media (HPRG770, Thermo Fisher Scientific), and incubated for 48 hours. 0.5% DMSO was selected as vehicle control to balance the requisite need of DMSO in HepaRG cultures to maintain differentiation (for example, baseline metabolism, proportions of hepatocytes vs. cholangiocytes), while enabling further hepatic receptor pathway activation (for example, PXR and CAR) in response to chemical exposure. 48 hours after plating, the culture medium was replaced with HepaRG Serum-Free Incudtion Media. Cells were exposed to each test chemical in duplicate and maintained in CO2 incubators for another 48 hours. Chemical plates were thawed to room temperature and 200x concentrations of treatment groups were prepared. 8-point conentration-reponse curves were made with the highest exposure at 100 uM, followed by half-log dilutions, all in 0.5% DMSO. Each test plate contained variouse controls, induction positive controls (1mM phenobarbital), cytotoxicity positive controls ([…] aflatoxin B1), vehicle controls (0.5% DMSO), and total lysis controls (0.5% DMSO). Cell morphology images were taken using an Essen IncuCyte FLR automated microscope, with six 96-well plates imaged in about 24 minutes. Images were captured and exported and JPEG files. Spent culture media was transfered to black-well plates for the LDH assay, and remaining media was sorted at -80 C for later use. Cells were treated with RLT buffer and frozen until shipped for gene expression analysis. Total RNA was isolated from the cell suspension in 75 uL of Buffer RLT (Qiagen, Germantown, MD 20874) by Quintiles/Expression Analysis (Durham, NC) using a custom isolation procedure. Total RNA from each plate well was transferred to a preamplification plate. Fluidigm's 96.96 Dynamic ArrayTM (Fluidigm, Amsterdam, the Netherlands) technology was used for gene expression analyses by quantitative reverse transcription polymerase chain reaction (qRT-PCR, performed by Quintiles/Expression Analysis, Durham, NC)89. Standard TaqManTM Assays (Applied Biosystems/ThermoFisher Scientific, Foster City, CA) were used to assess the expression of 93 genes selected based on their selectivity and sensitivity to important hepatic receptors known to be modulated by environmental chemicals; importance in human hepatocyte functionality; and hepatotoxicity. […]
Turning to `CCN1CCC2(CC1)COc1cc3c(cc12)N(C(=O)c1ccc(-c2ccc(-c4nnc(C)o4)cc2C)cc1)CC3`, the compound was called inactive. For `O=C(O)C(F)(F)C(F)(F)C(F)(F)C(F)(F)C(F)(F)C(F)(F)C(F)(F)C(F)(F)C(F)(F)C(F)(F)F` the value was “inactive”; for `NC(=O)O`, “inactive”; for `O=C(O)C(Cl)(Cl)Cl`, “inactive”. `O=c1[nH]c(=O)[nH]c(=O)[nH]1`: the compound was called inactive. As for `CC(C)(C)CC(C)(C)c1ccc(O)cc1`, the compound was classed as inactive. As for `O=C1C2(Cl)C3(Cl)C4(Cl)C(Cl)(Cl)C5(Cl)C3(Cl)C1(Cl)C5(Cl)C24Cl` (stereo not drawn), the entry is “inactive”; as for `C[C@]12CCC(=O)C[C@@H]1CC[C@@H]1[C@@H]2CC[C@]2(C)[C@@H](O)CC[C@@H]12`, “inactive”.

`C[C@@H]1C[C@@H]([C@H](O)CC2CC(=O)NC(=O)C2)C(=O)[C@@H](C)C1`: the compound was called inactive. As for `Cc1ccccc1N`, the entry is “inactive”. Turning to `O=[N+]([O-])c1ccc(O)c([N+](=O)[O-])c1`, the result was inactive. For `CCC(C)(C)c1ccc(O)c(C(C)(C)CC)c1` the value was “inactive”; for `CC(C)(C)c1cc(O)ccc1O`, “inactive”; for `CCC(=O)C(CC(C)N(C)C)(c1ccccc1)c1ccccc1` (stereo not drawn), “inactive”. For `Cn1sc(Cl)cc1=O` the value was “inactive”; for `CCOP(=S)(OCC)SCSP(=S)(OCC)OCC`, “inactive”; for `C=CC(=O)OCCCCCC(C)C`, “inactive”.

`ClC1(Cl)C2(Cl)C3(Cl)C4(Cl)C(Cl)(Cl)C5(Cl)C3(Cl)C1(Cl)C5(Cl)C24Cl` (stereo not drawn): the result was inactive. As for `CCOP(=S)(OCC)Oc1nc(Cl)c(Cl)cc1Cl`, the entry is “inactive”.

For the compound `CC(C)(c1ccccc1)c1ccc(O)c(C(C)(C)c2ccccc2)c1`, the compound was called inactive. As for `O=C(Nc1ccc2[nH]ccc2c1)c1cc2cc(F)ccc2n1Cc1cccc(F)c1`, the entry is “inactive”; as for `CC(C)(OO)c1ccccc1`, “inactive”. For `CN(C)N=O` the value was “inactive”.

In the case of `CC12CC1(C)C(=O)N(c1cc(Cl)cc(Cl)c1)C2=O` (stereo not drawn), the call was inactive. As for `ClCC(Cl)CCl`, the entry is “inactive”; as for `COc1cc(-c2ccc(N)c(OC)c2)ccc1N`, “inactive”; as for `Oc1cccc2cccnc12`, “inactive”.

Turning to `O=C(O)C(F)(F)C(F)(F)C(F)(F)C(F)(F)C(F)(F)C(F)(F)F`, the compound was called inactive.
